In the library only some 2.4% were active in any assay of this set; here they are far more common.
PGE2 EP2 inh – human EP2 receptor antagonists, primary screen, TR-FRET cAMP, C6 glioma cells; 260,000 tested, 0.52% active; C6 glioma cells expressing human EP2; cells stimulated with saturating PGE2; Prostaglandin E2 receptor EP2 subtype (Homo sapiens), P43116; inhibition, % at 25 µM;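 active means percent inhibition above 40 after rounding to a whole number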;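 further: rat C6 glioma host cells with rolipram phosphodiesterase inhibitor present; the protocol text gives 20 µM as final concentration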
S1P3 antagonist – S1P3 receptor antagonists, primary screen, cell-based | Sphingosine 1-phosphate receptor 3 (Homo sapiens), Q99500 | CHO S1P3 NFAT-BLA reporter, FRET fluorescence, antagonist mode | inhibition, % at 4.98 µM | 170,000 tested, 0.27% active;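 active means inhibition above the plate cutoff, the mean inhibition of test wells on that plate plus 3 SD, cut at about 28% in these data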;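 further: cells challenged with S1P at its EC80 of 0.8 µM; blue over green emission ratio from cleaved BLA substrate after 4 h stimulation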
S1P4 antag – S1P4 receptor antagonists, primary screen, cell-based; Sphingosine 1-phosphate receptor 4 (Homo sapiens), O95977; S1P4-expressing cells, antagonist mode, reporter read-out; inhibition, % at 4.98 µM; 220,000 tested, 0.26% active; AID 1510, 2009; in the data active means inhibition above about 29%
Target sequence (O95977 whole entry, looked up): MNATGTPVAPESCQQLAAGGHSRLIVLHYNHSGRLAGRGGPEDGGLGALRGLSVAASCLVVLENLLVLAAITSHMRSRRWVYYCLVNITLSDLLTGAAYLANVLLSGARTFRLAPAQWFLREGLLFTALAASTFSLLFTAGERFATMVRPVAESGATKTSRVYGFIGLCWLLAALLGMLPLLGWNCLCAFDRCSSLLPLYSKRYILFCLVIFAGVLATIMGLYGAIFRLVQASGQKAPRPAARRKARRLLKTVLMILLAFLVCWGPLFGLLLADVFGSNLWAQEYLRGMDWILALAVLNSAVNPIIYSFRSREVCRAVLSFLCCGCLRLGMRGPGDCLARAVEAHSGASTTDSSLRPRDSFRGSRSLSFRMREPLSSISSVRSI
EP2 mod – EP2 receptor modulators, cAMP readout, primary screen, cell-based, HTRF cAMP, PGE2 stimulation; Prostaglandin E2 receptor EP2 subtype (Homo sapiens), P43116; EP2-expressing cells, cAMP HTRF FRET, PGE2 co-stimulation; induction, % at 25 µM; 260,000 tested, 0.83% active; AID 940, 2007;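 active means compounds whose cAMP rise, as percent of the full-agonist control response, exceeds 60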;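 further: rat C6 glioma line stably carrying human EP2 under a CMV promoter; the protocol text gives 20 µM as final concentration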
Insulin prom inh – inhibitors of insulin promoter-driven GFP, primary screen, imaging, TRM-6 cells (human fetal islet line), eGFP reporter, cell count; inhibition, % at 2 µM; 130,000 tested, 0.9% active; reporter expression induced with tamoxifen;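 active means inhibition above the mean plus 3 SD, with well images judged a real hit on visual review, cut at about 60% in these data, passing the limit was not always enough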
S1P4 ag – S1P4 receptor agonists, primary screen, cell-based | Sphingosine 1-phosphate receptor 4 (Homo sapiens), O95977 | S1P4-expressing cell line, agonist reporter assay | activation, % at 4.98 µM | 220,000 tested, 0.35% active; in the data active means activation above about 11%
S1P4 agonist cf – S1P4 receptor agonists, retest, confirmation, cell-based, high throughput. shares compounds with S1P4 ag. S1P4 agonist cell-based reporter assay. activation, % at 4.98 µM. 740 tested, 7% active. AID 1523, 2009; in the data active means activation above about 12%
S1P1 agonist – S1P1 receptor agonists, human, counter-screen for S1P4 agonist project, cell-based; shares compounds with S1P4 ag; S1P1 agonist cell-based assay, activation; activation, % at 4.98 µM; 740 tested, 4% active; in the data active means activation above about 21%
A number is an active result; i = inactive; ? = inconclusive; nt = no result given.

SMILES	PGE2 EP2 inh	S1P3 antagonist	S1P4 antag	EP2 mod	Insulin prom inh	S1P4 ag	S1P4 agonist cf	S1P1 agonist
O=C1[C@H]2CCCN2C(=O)c2ccccc2N1Cc1ccc(F)cc1	i	nt	nt	i	nt	nt	nt	nt
COc1ccc2cc(C#N)c(SCC(=O)Nc3ccc(C(C)=O)cc3)nc2c1	i	nt	nt	i	nt	nt	nt	nt
O=c1[nH][nH]c2nc(C(F)(F)F)cc(C(F)(F)F)c12	i	i	i	i	nt	67	i	i
Cc1ccc(C2Nc3ccccc3-c3nc4ccccc4n32)o1 (stereo unspecified)	i	nt	i	i	i	12	i	i
CC1CCN(CC(O)c2ccc3c(c2)CCCN3C(=O)C(C)C)CC1 (stereo unspecified)	i	nt	nt	i	nt	nt	nt	nt
CCOC(=O)C(C#N)c1ccccn1 (stereo unspecified)	i	i	i	i	i	i	nt	nt
Cc1ccc(S(=O)(=O)N2CCOCC2)cc1NC(=O)COC(=O)c1n[nH]c(=O)c2ccccc12	i	i	i	i	nt	i	nt	nt
COCC(=O)N1CCC(c2nc3c(nnn3Cc3ccc(Cl)cc3Cl)c(=O)[nH]2)CC1	i	nt	nt	i	nt	nt	nt	nt
COc1ccc(NC(=O)CSc2ncc(C#N)c(N)n2)c(OC)c1	i	nt	nt	i	nt	nt	nt	nt
COc1ccc2cc(CN(Cc3nnnn3C3CCCCC3)C3CCCC3)c(=O)[nH]c2c1	i	nt	nt	i	nt	nt	nt	nt
CCCC(=O)C1=C(O)C(C(=O)OC)C(C)(C)CC1=Nc1ccccc1 (stereo unspecified)	i	nt	i	i	i	i	nt	nt
COc1ccccc1-n1c(SCC(N)=O)nnc1-c1ccc(S(=O)(=O)N2CCCCC2)cc1	i	i	i	i	i	23	i	i
OCCOCCNc1ncnc2c1cnn2-c1ccc(Cl)cc1	i	nt	i	i	nt	68	i	i
COc1ccc2nc(C)cc(SCC(=O)N/N=C/c3ccc(O)c(O)c3)c2c1	i	i	i	i	nt	i	nt	nt
CC(C)N(c1nnc(N)s1)C(C)C	i	nt	i	i	i	i	nt	nt
CCOc1ccccc1NC(=O)CSc1nc2cc3c(cc2cc1C)CCC3	i	nt	nt	i	nt	nt	nt	nt
CCCCC(=O)NC(Nc1ccc(C)cn1)(C(=O)OCC)C(F)(F)F (stereo unspecified)	i	nt	i	i	nt	18	i	i
Cc1cc(C(=O)NCc2cccnc2)no1	i	i	i	i	nt	11	i	i
CCOc1ccc(C(CC(=O)O)NC(=O)COc2ccccc2)cc1OC (stereo unspecified)	i	i	i	i	?	44	i	i
Cc1nc(NC(=O)CSc2nnc3c4c5c(sc4nc(C)n23)CCCC5)sc1C	i	nt	nt	i	nt	nt	nt	nt
CCOC(=O)c1cc2c(=O)n3ccccc3nc2n(CCCOC)c1=NC(=O)C(C)(C)C	i	nt	i	i	i	16	i	i
Cc1ccc(C(O)CN2CCC(O)(c3ccc(C(F)(F)F)cc3)CC2)cc1 (stereo unspecified)	i	nt	nt	i	nt	nt	nt	nt
COc1ccc(CN2CCC(O)(c3ccccc3F)CC2)cc1CN1CCOCC1	i	nt	nt	i	nt	nt	nt	nt
COc1cc(CNCCO)cc(Cl)c1OCc1ccccc1Cl	i	i	i	i	nt	11	i	i
C/C(=N/NC(N)=S)c1cc2ccc(O)cc2oc1=O	i	i	i	i	nt	38.8	17.8	i
CCC/C=N/Nc1nc2ccccc2s1	i	i	i	i	i	64	i	i
Cc1ccc(OCCn2cc(/C=C3\C(=O)NN(c4ccccc4)C3=O)c3ccccc32)cc1	i	i	i	i	i	14.1	i	i
CCCN(Cc1nnc(-c2ccccc2Cl)o1)C(=O)c1cc([N+](=O)[O-])cc([N+](=O)[O-])c1	i	i	i	i	i	19	i	i
Nc1cc(-c2ccco2)nn(CC(=O)NCc2cccc(F)c2)c1=O	i	nt	nt	i	nt	nt	nt	nt
